The list is not random: actives were taken first. Their share in the collection is about 21%.
RORg inh: blocks mouse ROR gamma transcriptional activity; Drosophila S2 Gal4-RORgamma UAS-luciferase reporter, 20 h; P51450; Potency, µM (series often up to 53.6 µM), for the others: at the highest dose activity change, negative = inhibition, most hits filed as inhibitors; AID 2551; 310,000 tested, 5.4% active; further: potency means the concentration at half of the fitted maximal effect; nearly all actives have a fitted effect of over 60% in size
Target sequence (P51450 whole entry, looked up, the tested form may be a part): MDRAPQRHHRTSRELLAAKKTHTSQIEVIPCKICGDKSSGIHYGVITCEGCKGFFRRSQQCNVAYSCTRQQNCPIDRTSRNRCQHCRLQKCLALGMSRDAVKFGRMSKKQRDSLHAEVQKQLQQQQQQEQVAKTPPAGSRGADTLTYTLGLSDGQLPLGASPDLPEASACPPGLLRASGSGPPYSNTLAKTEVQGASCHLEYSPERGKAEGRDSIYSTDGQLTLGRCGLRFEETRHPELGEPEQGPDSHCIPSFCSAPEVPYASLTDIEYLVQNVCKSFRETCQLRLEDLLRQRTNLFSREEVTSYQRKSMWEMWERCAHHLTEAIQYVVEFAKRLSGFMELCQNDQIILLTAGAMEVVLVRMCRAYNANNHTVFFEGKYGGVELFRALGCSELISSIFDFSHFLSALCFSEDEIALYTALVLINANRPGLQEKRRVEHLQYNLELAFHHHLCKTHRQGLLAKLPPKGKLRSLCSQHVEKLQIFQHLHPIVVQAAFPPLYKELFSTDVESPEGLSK
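Read-out: Photinus luciferase luminescence; inhibitors lower reporter signal. Insect Schneider cells with Gal4-ROR gamma fusion under metallothionein promoter, UAS reporter; 700 uM final copper sulfate induction, 20 hr, ambient temperature.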
DT40 TDP1 no CPT: qHTS for Inhibitors of human tyrosyl-DNA phosphodiesterase 1 (TDP1): qHTS in cells in absence of CPT; DT40 Tdp1-/- hTDP1 cells, no CPT, ATP luminescence, 48 h; Potency, µM (series often up to 46.2 µM), for the others: top-dose activity change, negative = growth inhibition, usual class: inhibitors; 420,000 tested, 15% active; AID 686978, 2013; further: potency means the concentration at half of the fitted maximal effect; nearly all actives have a fitted effect of over 55% in size
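No-CPT arm: Tdp1-/-;hTDP1 DT40 cells (400/well) plus compounds, incubated ≥48 hr at 37 °C. Readout CellTiter-Glo luminescence.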
TDP1 cell CPT: growth inhibition of DT40 Tdp1-/-;hTDP1 cells with camptothecin (screen for TDP1 inhibitors) | chicken DT40 Tdp1-/-;hTDP1 cells + 20 nM CPT, ATP luminescence, 48 h | Potency, µM (series often up to 46.2 µM), without a hit: top-dose activity change, negative = growth inhibition, actives largely listed as inhibitors | 420,000 tested, 12% active; further: potency means the concentration at half of the fitted maximal effect; nearly all actives have a fitted effect of over 55% in size
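Chicken DT40 Tdp1-/- cells stably complemented with human TDP1 were seeded at 400 cells/well in medium containing 20 nM camptothecin, exposed to pin-transferred compounds, and grown at 37 °C for at least 48 hr. Viability was read as ATP luminescence.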
IL1B secr inh: inflammasome signaling inhibition, IL-1 beta readout; AID 743279; activity change, % at 57.5 µM; THP-1 LPS/ATP IL-1B secretion, AlphaLISA, 16 h; hits give low values; 360,000 tested, 4.7% active; in the data active means activity change below about -50%; inconclusive means mostly about -30% to -49%
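THP-1 cells pretreated 1 hr with compounds (up to 57.5 uM final), then stimulated with LPS (250 ng/mL final) plus ATP (1.25 mM final); secreted IL-1B measured by AlphaLISA after 16 hr, decreased signal indicating inhibition.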
ELG1 repair inh: ELG1-dependent DNA repair inhibition; Potency, µM (top dose mostly 46.1 µM), for inactives: at the highest dose activity change, negative = inhibition, hits mostly inhibitors; 330,000 tested, 2.3% active; AID 504467; HEK293T ELG1-luciferase reporter, luminescence, 16 h; DNA damage induced by 5-fluorouridine; further: potency means the concentration at half of the fitted maximal effect; nearly all actives have a fitted effect of over 55% in size
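Overnight (16 hr) co-exposure of 2,000 cells/well to 5-fluorouridine and compound at 37 °C preceded detection. Luciferase was quantified via ONE-Glo luminescence; loss of signal denotes inhibition.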
VP16 counter: counter-screen for ROR gamma inhibitors: Gal4-VP16 reporter; Drosophila S2 Gal4-VP16 UAS-luciferase, luminescence, 20 h; Potency, µM (top dose mostly 53.6 µM), for inactives: at the top dose activity, negative = inhibition, hits mostly inhibitors; 310,000 tested, 3.5% active;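 further: Gal4-VP16 expression switched on by copper sulfate through the metallothionein promoter; potency means the concentration at half of the fitted maximal effect; nearly all actives have a fitted effect of over 50% in size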
* marks the source's active call; other numbers are inactive results; ? = inconclusive; . = no result shown; [ ] = dose if it differs, or a comment. Unless noted, the call rests on the fitted dose curve; in most records, active means well fitted curve in the direction sought with a large enough effect; inconclusive means small, poorly fitted or top-dose-only effect, or another doubt; inactive means no such curve, though single readings can be large; an effect the other way counts as inactive or inconclusive. On the % scale 0 is the no-effect control and ±100 the full control effect.

SMILES | RORg inh | DT40 TDP1 no CPT | TDP1 cell CPT | IL1B secr inh | ELG1 repair inh | VP16 counter
CS(=O)(=O)c1ccc(Cl)c(NC(=O)CCc2ccccc2)c1 | -0.8% | -8.8% | 9.0% | 13.8 | -9.3% | 5.7%
CON(C)c1nc(OCCNC(=O)COc2ccc(Cl)cc2C)nc(N(C)C)n1 | 0.3% | 8.2µM* | 8.2µM* | -2.4 | ? | -1.9%
O=C1CC(c2ccc(O)c(O)c2)Oc2c1ccc(O)c2O (stereo not drawn) | -14.9% | -2.2% | 10.6% | -6.3 | 11.5% | 1.6%
Cc1ccc2c(c1C)OC(=O)CC2(C)C | -28.0% | -1.6% | -2.7% | 7.9 | -0.3% | 2.2%
COc1cc(/C=N/Nc2nc3ccccc3o2)cc(OC)c1O | ? | -23.0% | ? | -25.1 | -4.1% | ?
COc1ccc(N2C(=O)CC(Sc3nc(C)cc(C)n3)C2=O)cc1OC (stereo not drawn) | -2.6%[1.91 µM] | 12.8% | -11.7% | 16.6 | 2.3% | ?
Cc1ccc(C(=O)NCCn2cc(SCC(=O)Nc3nnc(C)s3)c3ccccc32)cc1 | 14.1µM* | ? | ? | -25.3 | ? | 1.3%
CCOC(=O)c1c(CC(C)C)csc1NC(C)=O | -4.9% | -10.0% | 8.0% | 13.6 | 11.2% | 5.5%
Cn1c(/N=C/c2c(O)ccc3ccccc23)nc2ccccc21 | 20.5% | 5.8µM* | 3.26µM* | 31.1 | ? | 0.4%
CC(=O)Nc1ccc(S(=O)(=O)Nc2cc(C)on2)cc1 | . | -14.7% | 8.4% | . | . | .
O=[N+]([O-])c1ccc2c(c1)CO[C@@]21O[C@H](CCO)C[C@H](O)[C@H]1O | . | ? | -3.9% | 11.2 | . | .
COc1cccc2cc(C(C)N(CCCN3CCOCC3)C(=S)Nc3ccccc3C)oc12 (stereo not drawn) | ? | ? | 5.3% | 22.4 | -18.4% | 2.2%
CCc1ccc(-n2nc3cc(C)c(N)cc3n2)cc1 | -18.7% | -2.1% | 9.4% | 17.8 | ? | ?
CCOc1ccc(-n2c(SCC(=O)N3CCc4ccccc43)nc3c([nH]c4ccccc43)c2=O)cc1 | . | -10.1% | -24.6% | . | . | .
CCC(c1nnnn1Cc1ccco1)N(Cc1cc2cc(C)cc(C)c2[nH]c1=O)CC1CCCO1 (stereo not drawn) | 1.0% | 18.4µM* | 14.6µM* | -23.9 | ? | -2.0%
Cc1nnc(N2CCCC(C(=O)Nc3cc(F)ccc3F)C2)c2nn(-c3ccccc3)c(C)c12 (stereo not drawn) | -22.4% | 23.1µM* | 13µM* | -16.6 | ? | -17.8%
COc1ccc(-c2csc3ncnc(N4CCN(c5ccccc5OC)CC4)c23)cc1 | 24.7% | 18.4µM* | ? | ? | 13µM* | -8.0%
Cc1ccc(Cn2c(CCNC(=O)c3cccc(C)c3)nc3ccccc32)cc1 | . | ? | 18.4µM* | . | . | .
CCn1c(N)cc(=O)[nH]c1=S | . | -8.8% | -7.1% | 44.8 | . | .
COc1ccc(CC(=O)Nc2ccc(C(=O)Nc3ccccc3C(=O)O)cc2)cc1OC | 13.8% | -21.2% | -12.1% | 20.5 | -9.0% | -12.9%
Cn1nccc1-c1ccc(C(=O)NCc2ccco2)c2occc12 | . | ? | ? | 0.0 | . | .
COc1cc(OC)cc(C(=O)NCC2Cc3cccc(-c4nc(C)cnc4C)c3O2)c1 (stereo not drawn) | . | -12.9% | -3.1%[9.04 µM] | . | . | .
O=c1c2ccccc2nc2n1CC/C2=C/N1CCN(c2cccc(C(F)(F)F)c2)CC1 | 21.1% | ? | 18.4µM* | 18.7 | -4.4% | -3.3%
COC(=O)c1ccccc1NC(=S)NC(=O)c1ccccc1C | 7.94µM* | -20.0% | 23.1µM* | -8.3 | 18.3% | ?
O=C(CCc1ccccc1)NCC(c1ccco1)N1CCc2ccccc21 (stereo not drawn) | . | 4.11µM* | 4.61µM* | -7.0 | 26.5% | .
